Experimental findings from PubChem BioAssay (EPA / NIEHS) are described below.

Each structure is given as a SMILES string. Inconclusive results are not listed. The source made the active and inactive calls. The calls were made as follows: active = hit-call score of the fitted dose curve at least 0.9, where 1 is the maximum; inconclusive = response in the unintended direction; inactive = score below 0.9.

The nature of this experiment: ACEA_AR_antagonist_AUC_viability: ACEA Biosciences xCELLigence Real-Time Cell Analysis on Androgen Receptor Antagonism for Viability (AID 2283776).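 Also: area under impedance growth curve at 80 h after dosing as viability; hits lower the growth signal relative to DMSO meaning cytotoxicity.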 As for the experimental part: ACEA_AR_antagonist is a cell-based, single-readout assay that uses 22Rv1, a human prostate cancer cell line, with measurements taken at 80 hours after chemical dosing in a 384-well plate, although TO5 and TO6 (mc0.srcf) used a 96-well plate. Differences in plate size can be ignored given data normalization.ACEA_AR_80hr is one of two assay component(s) measured or calculated from the […] assay. It is designed to make measurements of real-time cell-growth kinetics, a form of growth reporter, as detected with electrical impedance signals by Real-Time Cell Electrode Sensor (RT-CES) technology.Data from the assay component ACEA_AR_antagonist_AUC_viability was analyzed in the positive analysis fitting direction relative to DMSO as the negative control and baseline of activity. Using a type of growth reporter, loss-of-signal activity can be used to understand changes in the viability. Furthermore, this assay endpoint can be referred to as a secondary readout, because this assay has produced multiple assay endpoints where this one serves a viability function. To generalize the intended target to other relatable targets, this assay endpoint is annotated to the cell cycle intended target family, where the subfamily is cytotoxicity.
The xCELLigence system Multi-E-Plate stations were used to measure the time-dependent response to chemicals. Each compound was tested in an eight-point, 1:4 serial dilution series starting at a maximum final concentration of 100 uM. A maximum starting concentration of 0.5% DMSO was present in the 100 uM chemical samples and was diluted along with the test article dilution series. The screen was performed in biological duplicate using two separate, 96-well, E-Plates 96 for each dilution series (n = 2). Positive controls (MG132 and testosterone) and a negative control (assay media) were tested in quadruplicate on each testing plate. Then, 0.5% and 0.125% DMSO were tested in duplicates in each plate to serve as solvent controls for the 2 highest concentrations of testing compounds: 100 uM and 25 uM. Reference compounds were tested with 8 concentrations with 1:5 serial dilutions. All screening was carried out by ACEA Biosciences, Inc. (San Diego, CA). 22Rv1 cells purchased from ATCC were maintained in media supplemented with 10% fetal bovine serum (FBS). Before screening, 22Rv1 cells were preconditioned in assay medium. Cells were then detached and seeded in E-Plates 96 in assay medium. After overnight monitoring of growth once every hour, compounds were added to […] cells and remained in the medium until the end of the experiment. Cellular responses were then recorded once every 5 min for the first 5 h, and once every hour for an additional 100 h.
As for `C[C@]12CC[C@@H]3c4ccc(O)cc4CC[C@H]3[C@@H]1C[C@@H](O)[C@@H]2O`, the AC50 was 1.16 µM (active).

Regarding `CCc1ccccc1O`, the call was inactive.

For `O=C(c1ccccc1)c1ccccc1`, the call was inactive.

For the compound `CC(C)[C@@H]1CC[C@@H](C)C[C@H]1O`, the concentration at half-maximal activity (AC50) is 0.541 µM (active).

Turning to `Cc1ccc(S(=O)(=O)O)cc1`, the result was inactive.

As to `Cc1cc(Cc2cc(C)cc(C(C)(C)C)c2O)c(O)c(C(C)(C)C)c1`, the AC50 was 21.4 µM (active).

As for `Cc1cc(C(=C2C=CC(=Nc3ccc(S(=O)(=O)O)cc3)C=C2)c2ccc(Nc3ccc(S(=O)(=O)O)cc3)cc2)cc(S(=O)(=O)O)c1N`, the outcome was inactive.

For the compound `NCCN`, the result was inactive.

`CC(C)c1c(C(=O)Nc2ccccc2)c(-c2ccccc2)c(-c2ccc(F)cc2)n1CC[C@@H](O)C[C@@H](O)CC(=O)O`: the AC50 was 4.96 µM (active).

On to `O=C(CCCN1CCC(O)(c2ccc(Cl)cc2)CC1)c1ccc(F)cc1`, for which the AC50 is 53.7 µM (active).

Take `CC(O)COc1ccccc1` (centres undefined): the outcome was inactive.

`CCCCCCCCCCCCOC(=O)c1cc(O)c(O)c(O)c1`: the concentration at half-maximal activity (AC50) was 3.44 µM (active).

Turning to `N=C(N)c1ccc(OCCCCCOc2ccc(C(=N)N)cc2)cc1`, the AC50 was 17.3 µM (active).

Turning to `O=C(O)c1cccc(C(=O)O)n1`, the call was inactive.

As for `c1cnc2c(c1)ccc1cccnc12`, the half-maximal activity concentration (AC50) is 3.57 µM (active).

Regarding `COc1cc([N+](=O)[O-])ccc1N`, the compound was called inactive.

`CCCCCCCCCC=CCC1CC(=O)OC1=O` (centres undefined): the compound was classed as inactive.

On to `O=C1NS(=O)(=O)c2ccccc21`, for which the compound was classed as inactive.

Regarding `CCCCc1oc2ccccc2c1C(=O)c1cc(I)c(OCCN(CC)CC)c(I)c1`, the concentration at half-maximal activity (AC50) was 9.15 µM (active).

As for `CN(Cc1cnc2nc(N)nc(N)c2n1)c1ccc(C(=O)N[C@@H](CCC(=O)O)C(=O)O)cc1`, the AC50 is 0.551 µM (active).

Consider `NS(=O)(=O)O`, for which the result was inactive.

`CC(=O)Nc1ccc(O)cc1`: the compound was classed as inactive.

As to `Cc1ccc(C)c(S(=O)(=O)O)c1`, the concentration at half-maximal activity (AC50) is 0.221 µM (active).

For the compound `CCC(C)c1ccccc1O` (centres undefined), the outcome was inactive.

On to `CCCCC=O`, for which the compound was called inactive.

Consider `CCCCCCCCCCCC(=O)O`, for which the outcome was inactive.

In the case of `CCCCc1ccc2ccccc2c1S(=O)(=O)O`, the outcome was inactive.

Turning to `CCCCC(CC)C(=O)O` (centres undefined), the call was inactive.

Turning to `CCCCCCc1ccc(N)cc1`, the result was inactive.

For `Cc1[nH]nc2c1N=C(c1ccccc1Cl)c1cc([N+](=O)[O-])ccc1N2`, the concentration at half-maximal activity (AC50) was 2.04 µM (active).

As to `Cc1cc(C(C)(C)C)c(O)c(C(C)(C)C)c1`, the AC50 is 0.144 µM (active).

As to `NC(=NCCCCCCN=C(N)/N=C(\N)Nc1ccc(Cl)cc1)/N=C(\N)Nc1ccc(Cl)cc1`, the concentration at half-maximal activity (AC50) was 10.6 µM (active).

As for `CN(C)CCOC(c1ccccc1)c1ccccc1`, the compound was classed as inactive.

On to `OCC(CO)(CBr)CBr`, for which the call was inactive.

Broadly, the AC50 is the concentration at which the activity in the assay is half-maximal.
